Active and inactive are the calls of the source.
Assays:
[1] = compounds binding Alexa647 anti-His antibody – biochemical, small-molecule microarray, 635 nm fluorescence, artefact control for SMM control protein annotation, primary screen (AID 1128); conditions: higher = more signal;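 further: score merges feature fluorescence with signal-to-noise for each printed compound spot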
[2] = system: Human papillomavirus type 1a E7 protein (residues 1-88); test: HPV1a E7 small-molecule binders, primary screen, biochemical, small-molecule microarray, residues 1-88, 635 nm (AID 1129); conditions: small-molecule microarray binding, fluorescence 635 nm; higher = more signal
[3] = molecular target: Focal adhesion kinase 1 (Homo sapiens) (UniProt Q05397); test: PTK2 protein binding on printed compound slides – biochemical, small-molecule microarray, 635/667 nm fluorescence, BSA, DTT, primary screen (AID 1130); conditions: 635 nm fluorescence, higher = more signal;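 further: composite of spot emission at 667 nm and signal to noise over triplicate slides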
Focal adhesion kinase 1 (Homo sapiens), sequence (Q05397 whole entry, looked up): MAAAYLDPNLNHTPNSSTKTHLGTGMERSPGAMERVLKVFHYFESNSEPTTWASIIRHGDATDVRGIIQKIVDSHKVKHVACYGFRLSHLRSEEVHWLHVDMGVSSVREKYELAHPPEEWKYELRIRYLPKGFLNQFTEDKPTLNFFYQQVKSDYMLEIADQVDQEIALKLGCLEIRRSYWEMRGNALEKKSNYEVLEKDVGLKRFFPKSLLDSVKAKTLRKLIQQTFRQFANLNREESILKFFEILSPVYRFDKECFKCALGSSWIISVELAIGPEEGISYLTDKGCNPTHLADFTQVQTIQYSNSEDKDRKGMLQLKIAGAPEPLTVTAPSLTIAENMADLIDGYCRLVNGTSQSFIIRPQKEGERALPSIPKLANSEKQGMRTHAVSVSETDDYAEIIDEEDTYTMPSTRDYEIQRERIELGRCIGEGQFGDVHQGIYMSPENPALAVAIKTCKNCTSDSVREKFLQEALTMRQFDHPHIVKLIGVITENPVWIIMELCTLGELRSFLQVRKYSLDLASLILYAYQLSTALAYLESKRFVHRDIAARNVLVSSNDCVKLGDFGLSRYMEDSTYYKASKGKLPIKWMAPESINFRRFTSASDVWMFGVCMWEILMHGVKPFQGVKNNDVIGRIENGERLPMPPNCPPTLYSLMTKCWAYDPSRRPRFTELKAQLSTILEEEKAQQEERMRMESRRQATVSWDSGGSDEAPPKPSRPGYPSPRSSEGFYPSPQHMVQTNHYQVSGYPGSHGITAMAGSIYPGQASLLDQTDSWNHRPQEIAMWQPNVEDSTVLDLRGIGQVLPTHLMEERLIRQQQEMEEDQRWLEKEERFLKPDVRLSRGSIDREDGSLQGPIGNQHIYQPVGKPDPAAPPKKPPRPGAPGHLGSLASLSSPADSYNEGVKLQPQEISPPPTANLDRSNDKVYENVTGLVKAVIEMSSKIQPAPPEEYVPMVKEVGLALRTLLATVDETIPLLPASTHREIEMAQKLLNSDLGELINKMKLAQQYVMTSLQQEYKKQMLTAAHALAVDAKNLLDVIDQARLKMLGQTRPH

[4] = system: Fibrinogen (Alexa647-labelled); test: Alexa647-fibrinogen binding to printed small molecules – biochemical, small-molecule microarray, 635/667 nm fluorescence, artefact control for SMM control-protein annotation, profiling panel (AID 1131); conditions: fibrinogen-A647 binding fluorescence, higher = more signal;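 further: z-score merges 667 nm fluorescence with per-spot signal-to-noise over triplicate slides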
[5] = molecular target: Follistatin (Homo sapiens) (UniProt P19883); test: FST protein binding to printed compounds – biochemical, small-molecule microarray, 635/667 nm fluorescence, primary screen (AID 1132); conditions: 635 nm fluorescence, higher = more signal
Follistatin (Homo sapiens), sequence (P19883 whole entry, looked up): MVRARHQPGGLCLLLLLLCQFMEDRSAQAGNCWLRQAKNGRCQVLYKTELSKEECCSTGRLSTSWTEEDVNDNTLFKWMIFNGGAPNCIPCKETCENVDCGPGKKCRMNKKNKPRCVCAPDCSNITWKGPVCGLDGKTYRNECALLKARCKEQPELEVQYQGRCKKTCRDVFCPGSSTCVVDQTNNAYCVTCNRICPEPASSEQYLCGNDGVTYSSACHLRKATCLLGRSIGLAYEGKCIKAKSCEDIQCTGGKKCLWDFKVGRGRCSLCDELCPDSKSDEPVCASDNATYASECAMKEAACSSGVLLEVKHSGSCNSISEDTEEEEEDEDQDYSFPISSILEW

[6] = molecular target: Fibroblast growth factor 2 (Homo sapiens) (UniProt P09038); test: basic fibroblast growth factor binding to printed compounds – biochemical, small-molecule microarray, 635/667 nm fluorescence, primary screen (AID 1133); conditions: FGF2, fluorescence 635/667, higher = more signal
Fibroblast growth factor 2 (Homo sapiens), sequence (P09038 whole entry, looked up): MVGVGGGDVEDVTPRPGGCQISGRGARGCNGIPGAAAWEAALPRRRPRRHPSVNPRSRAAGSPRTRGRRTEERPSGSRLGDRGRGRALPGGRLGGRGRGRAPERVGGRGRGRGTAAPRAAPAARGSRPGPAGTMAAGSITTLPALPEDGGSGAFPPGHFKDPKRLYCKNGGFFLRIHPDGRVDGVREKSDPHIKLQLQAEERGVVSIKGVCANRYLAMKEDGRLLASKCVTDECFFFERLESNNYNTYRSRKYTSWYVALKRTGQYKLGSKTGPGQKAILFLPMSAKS

[7] = JC-1 mitochondrial potential readout, lung cancer cells – cell-based, A549, JC-1 fluorescence, basal, 24 h, 100 nL, profiling panel (AID 1138); conditions: higher = more signal;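 further: A549 lung adenocarcinoma cells under basal conditions with no added stimulus; test concentration not given here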
[8] = system: Lefty1; test: Lefty1 protein binding to printed compounds – biochemical, small-molecule microarray, 635/667 nm fluorescence, primary screen (AID 1139); conditions: fluorescence 635/667, higher = more signal
[9] = system: wheat germ agglutinin (Triticum aestivum), Alexa647-labelled; test: Alexa647-WGA lectin binding to printed small molecules – biochemical, small-molecule microarray, 635/667 nm fluorescence, artefact control for SMM control-protein annotation, profiling panel (AID 1140); conditions: WGA-A647 binding, 635 nm fluorescence, higher = more signal;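 further: score merges 667 nm feature emission with signal to noise over triplicate slides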
[10] = molecular target: Luciferin 4-monooxygenase (Photinus pyralis) (UniProt P08659); test: inhibition of purified Photinus pyralis luciferase – biochemical, luminescence, purified enzyme, 2006 set, primary screen (AID 1141); conditions: purified firefly luciferase, SteadyGlo luminescence, 30 min; higher = more signal, called active from +8 up or from −8 down;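 further: cell-free assay with purified firefly luciferase at 100 ng per well in PBS; test concentration not given here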
Luciferin 4-monooxygenase (Photinus pyralis), sequence (P08659 whole entry, looked up): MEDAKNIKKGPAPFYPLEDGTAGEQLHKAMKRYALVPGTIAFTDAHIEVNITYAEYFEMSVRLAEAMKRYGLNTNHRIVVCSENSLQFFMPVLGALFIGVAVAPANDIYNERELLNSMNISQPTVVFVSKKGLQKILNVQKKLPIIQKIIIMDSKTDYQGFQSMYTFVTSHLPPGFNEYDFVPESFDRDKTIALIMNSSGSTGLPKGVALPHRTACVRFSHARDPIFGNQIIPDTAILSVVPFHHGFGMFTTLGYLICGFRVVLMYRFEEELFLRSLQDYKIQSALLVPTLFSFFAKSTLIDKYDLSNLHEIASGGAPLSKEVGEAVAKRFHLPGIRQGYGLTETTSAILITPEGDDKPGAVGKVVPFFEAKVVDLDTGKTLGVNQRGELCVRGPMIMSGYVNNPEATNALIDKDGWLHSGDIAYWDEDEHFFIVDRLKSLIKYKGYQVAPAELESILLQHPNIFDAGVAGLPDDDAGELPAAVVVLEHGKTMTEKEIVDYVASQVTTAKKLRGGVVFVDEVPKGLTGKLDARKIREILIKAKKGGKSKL

Row | SMILES | composite z-score [1] | composite z-score [2] | composite z-score [3] | composite z-score [4] | composite z-score [5] | composite z-score [6] | z-score [7] | composite z-score [8] | composite z-score [9] | z-score [10]
1 | CCc1cccc(NC(=O)O[C@H]2[C@H](OC(=O)Nc3ccccc3)[C@@H](OC(=O)Nc3ccccc3)[C@@H](OC)O[C@@H]2CO)c1 | 0.51 | 1.29 | 0.497 | 0.978 | 1.4 | 0.786 | -1.47 | 0.937 | 0.966 | 0.846 (inactive)
2 | CC(C)C[C@@H]1NC(=O)[C@H](CC(C)C)NC(=O)[C@@]23C(=O)N[C@@H](Cc4ccccc4)C2[C@H](C)[C@@]2(C)O[C@H]2C3/C=C/CC/C=C/CNC1=O (stereo not given in full) | 0.239 | 0.329 | 0.427 | 0.722 | 0.758 | 0.319 | 0.234 | 1.01 | 0.265 | 0.244 (inactive)
3 | COCCOC(=O)N1C(=O)[C@@]2(c3cc(C#CCC(C(=O)OC)C(=O)OC)ccc31)[C@H](C(=O)N1CCN(c3ncccn3)CC1)[C@H]1C(=O)O[C@H](c3ccccc3)[C@H](c3ccccc3)N1[C@@H]2c1ccc(O)cc1 | 1.55 | 1.19 | 0.89 | 0.65 | 0.51 | 0.393 | 1.95 | 0.72 | 1.07 | -1 (inactive)
4 | CO[C@H]1O[C@H](CO)[C@@H](OC(=O)Nc2ccc(Oc3ccccc3)cc2)[C@H](OC(=O)Nc2ccccc2-c2ccccc2)[C@H]1OC(=O)Nc1ccccc1-c1ccccc1 | 2.31 | 1.24 | 1.62 | 0.98 | 0.95 | 0.938 | -1.28 | 0.62 | 1.38 | -1.02 (inactive)
5 | CC(C)[Si]1(C(C)C)O[C@@H](c2ccccc2)c2cc(C3CC3)nc(-c3ccc(Oc4ccccc4)cc3)c21 | -1.14 | -0.889 | -0.323 | -0.812 | -0.591 | -0.192 | 1.55 | -0.315 | -1.33 | -0.626 (inactive)
6 | CCC(=O)[C@]12O[C@@]3([C@@H]4C(=O)OCC[C@@H]41)N(CC)C(C)=C(C(=O)OC)[C@@H](c1ccccc1)N3C2=O | 1.41 | -1.67 | 0.335 | -0.62 | 0.754 | 0.111 | -0.404 | 0.373 | -0.0702 | -0.533 (inactive)
7 | NC(=O)[C@H]1[C@@H]2C(=O)O[C@@H](c3ccccc3)[C@@H](c3ccccc3)N2[C@@H](c2ccc(O)cc2)[C@]12C(=O)Nc1ccc(C#CCCO)cc12 | 2.14 | -1.66 | -0.574 | -1.74 | -0.458 | -0.581 | -1.14 | -0.997 | -1.4 | -0.0824 (inactive)
8 | CCOC(=O)[C@H]1C/C=C/C[C@H](C(=O)OCC)C(=O)O[C@H]2[C@@H](OC)O[C@H](CO)[C@@H](OC(=O)Nc3ccc(Br)cc3)[C@@H]2OC1=O | 0.441 | 1.21 | 0.361 | 0.708 | 0.623 | 0.376 | -2.32 | 0.588 | 1.21 | -1.72 (inactive)
9 | C[C@H]1NC(=O)[C@@H](C)NC(=O)[C@@]23C(=O)N[C@@H](Cc4ccccc4)C2[C@H](C)[C@@]2(C)O[C@H]2C3/C=C/C/C=C\CNC1=O (stereo not given in full) | -0.759 | -1.84 | -0.801 | -0.388 | 0.117 | 0.0213 | 1.07 | -0.0767 | 0.0969 | -0.919 (inactive)
10 | C#C[C@H](O[Si](C#Cc1ccccc1)(C(C)C)C(C)C)c1ccccc1 | 0.126 | -0.581 | -0.515 | -0.664 | -0.89 | -0.487 | -1.47 | -0.126 | -0.242 | 0.645 (inactive)
11 | COc1ccc(C(O)C2C=CC3C(=O)N(C)C(=O)C3N2N2CCCCC2)cc1OCc1ccccc1 (stereo not given) | 1.31 | 1.2 | 0.391 | 0.838 | 0.795 | -0.444 | 0.0785 | -0.24 | 0.951 | -0.381 (inactive)
12 | Cc1ccc(S(=O)(=O)c2cc3oc2CC[C@@H](CO)NC(=O)N(C)Cc2cn(nn2)C[C@H](Cc2ccccc2)NC3=O)cc1 | 3.02 | -0.157 | 2.07 | 0.814 | -0.0009 | 0.108 | 1.95 | -0.442 | -0.0961 | -1.53 (inactive)

Source: PubChem BioAssay
